Shown are actives, neighbours in structure and some others; about 1% of the full set was active somewhere.
gsp antag – gsp mutant antagonism. AID 624288. gsp-mutant cells, cAMP HTRF, 30 min. Potency, µM (highest dose often 76.9 µM), usual class: inhibitors. 340,000 tested, 0.4% active; calls by dose curve; cell line not stated here;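 note: intracellular cAMP measured with PDE inhibitor Ro 20-1724 present during compound exposure; nearly all actives have a fitted effect of over 65% in size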
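Measurement of cellular cAMP by homogeneous time-resolved fluorescence following a 30 min compound exposure at 37C. The PDE inhibitor […] was present throughout; the assay buffer was DPBS with 0.05% BSA and 0.005% Tween 20.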
gsp ag – gsp mutant agonism | gsp mutant cells, cAMP HTRF, 30 min | Potency, µM (doses to about 76.9 µM), most hits filed as activators | 340,000 tested, 0.13% active; active = well fitted activation curve with a large enough effect; inconclusive = small, poorly fitted or top-dose-only effect, or another doubt; inactive = no such curve, though single readings can be large or run the other way; cell line not stated here;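 note: phosphodiesterase inhibitor Ro 20-1724 added with compounds to block cAMP breakdown; nearly all actives have a fitted effect of over 60% in size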
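Cells in DMEM/10% FBS with G418 were pretreated with compounds in DMSO plus […] (300 uM stock) for 30 min at 37C. cAMP was measured by HTRF (cAMP-d2 plus anti-cAMP antibody-K) after 30 min at room temperature.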
TSHR antag – blocks TSH signaling through the human TSH receptor | activity change, negative = inhibition, % at 11.5 µM | 330,000 tested, 0.2% active | P16473 | TSHR-expressing cells, TSH-stimulated cAMP HTRF, 2 h; stronger effect = lower value;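 active = activity change below a set negative limit, meaning inhibition stronger than a set level, cut at about -70% in these data; inconclusive = activity change between two set negative limits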
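Competitive HTRF cAMP read-out (cryptate anti-cAMP antibody, cAMP-d2; 30 min, room temperature) in freshly harvested TSHR cells. Compounds added before TSH at EC80 (4nM final), followed by 2 hours' incubation at 37 deg C.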
RXFP1 antag – blocks the human relaxin receptor RXFP1; AID 1259400; activity change, negative = inhibition, % at 57.5 µM; 350,000 tested, 0.59% active; Q9HBX9; HEK293-RXFP1, relaxin-stimulated cAMP HTRF, 30 min; stronger effect = lower value;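 active = activity change of -60% or lower, but not beyond a set lower limit; inconclusive = change between -60% and -40%, or beyond the set limit; inactive = change above -40%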
Target sequence (Q9HBX9 whole entry, looked up): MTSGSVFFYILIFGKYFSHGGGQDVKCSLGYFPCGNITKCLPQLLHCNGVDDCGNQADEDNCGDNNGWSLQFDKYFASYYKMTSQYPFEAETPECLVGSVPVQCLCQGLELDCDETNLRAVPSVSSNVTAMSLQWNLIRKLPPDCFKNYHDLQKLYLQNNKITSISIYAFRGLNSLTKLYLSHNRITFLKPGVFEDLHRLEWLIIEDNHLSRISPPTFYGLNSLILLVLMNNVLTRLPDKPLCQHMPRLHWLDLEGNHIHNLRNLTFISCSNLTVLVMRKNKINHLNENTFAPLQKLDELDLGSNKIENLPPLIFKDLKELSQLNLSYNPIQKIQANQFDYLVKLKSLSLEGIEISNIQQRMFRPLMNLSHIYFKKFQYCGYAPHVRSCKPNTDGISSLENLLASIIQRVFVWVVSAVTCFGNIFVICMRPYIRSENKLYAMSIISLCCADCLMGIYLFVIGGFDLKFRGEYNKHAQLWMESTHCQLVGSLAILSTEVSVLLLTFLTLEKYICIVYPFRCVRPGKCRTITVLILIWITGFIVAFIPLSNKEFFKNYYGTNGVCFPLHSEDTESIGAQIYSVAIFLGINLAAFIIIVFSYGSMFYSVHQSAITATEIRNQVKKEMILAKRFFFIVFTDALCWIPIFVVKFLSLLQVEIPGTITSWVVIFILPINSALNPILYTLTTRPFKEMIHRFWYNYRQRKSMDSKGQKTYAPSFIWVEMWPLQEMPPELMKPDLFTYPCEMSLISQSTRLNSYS
RXFP1 ag – RXFP1 (human) receptor agonism; Potency, µM (series often up to 57.5 µM), hits mostly activators; HEK293T-RXFP1 cAMP TR-FRET, 30 min; response scale: percent of porcine relaxin response, buffer zero; 370,000 tested, 0.3% active; Q9HBX9; active = well fitted activation curve with a large enough effect; inconclusive = small, poorly fitted or top-dose-only effect; note: nearly all actives have a fitted effect of over 60% in size
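HEK293 cells stably expressing RXFP1, treated 30 min at 37C with compounds plus PDE4 inhibitor Ro 20174; cAMP measured by HTRF TR-FRET. Normalized to buffer and 29 nM porcine relaxin; EC50 by Hill fit.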
Of the large screens only hits and unclear results are named; the others gave an inactive call; ! = not confirmed by another sample.

COc1ccc(NC(=S)NC(=O)/C=C/c2ccco2)c(OC)c1	gsp antag inconclusive, RXFP1 antag -81
CCOc1cc2c(cc1OCC)C(CC(=O)O)N(C(=O)Nc1ccccc1C(F)(F)F)CC2 (stereo not drawn)	none (no result: gsp antag, gsp ag, TSHR antag)
COc1ccc(-c2[nH]c(-c3ccc(O)cc3)nc2-c2ccccc2)cc1	RXFP1 antag inconclusive (no result: gsp antag, gsp ag, TSHR antag)
Cc1[nH]n(-c2ccccc2)c(=O)c1/C=C1\C=NN=C1c1ccccc1	gsp antag inconclusive, RXFP1 antag -110
Brc1ccc(OCc2ccccc2)c(CNCc2ccncc2)c1	gsp antag inconclusive, RXFP1 antag -89
COc1cccc(N2CCN(c3ncnc4c3cnn4-c3ccc(C)cc3C)CC2)c1	gsp antag 7.9µM, TSHR antag -93 (no result: RXFP1 antag)
CCOc1ccc(NC(=O)Cn2c(=O)n(CCC(=O)NCCc3ccccc3)c(=O)c3ccccc32)cc1	none (no result: gsp antag, gsp ag, TSHR antag, RXFP1 antag)
CC(C)(C)c1nc(SCC(=O)c2ccccc2)c2ccccc2n1	RXFP1 antag -67
Cc1ccc2nc(SCC(=O)Nc3ccc(F)cc3)nc(=O)n2c1	gsp ag 14µM
Cc1cc(Nc2cccc(C(F)(F)F)c2)nc2ccc(NC(=O)Cc3ccc(Cl)cc3)cc12	none (no result: gsp antag, gsp ag, TSHR antag, RXFP1 antag)
Cc1ccccc1C(=O)Nc1ccc(C(=O)N2CCCC(N(C)C)c3ccccc32)cc1 (stereo not drawn)	none (no result: gsp antag, gsp ag, TSHR antag, RXFP1 ag)
CCc1ccc(CNC(=O)CN2C(=O)C3CCCCN3c3ccc(C(=O)N4CCCC4)cc32)cc1 (stereo not drawn)	none (no result: gsp antag, gsp ag, TSHR antag)
Cc1ccc(NCc2nc3ccccc3n2CCOc2ccccc2)cc1	RXFP1 antag -62!
COc1cc(NC(=O)COc2cccc3c2OC(C)(C)C3)cc(OC)c1OC	gsp antag 35µM
O=C(O)CCCCn1c(SCc2cc(=O)n3cc(Cl)ccc3n2)nc2ccsc2c1=O	gsp ag inconclusive, RXFP1 ag inconclusive
Cc1ccc(S(=O)(=O)Nc2cccc(-c3ccc(N4CCC(C)CC4)nn3)c2)s1	none (no result: gsp antag, gsp ag, TSHR antag)
CCOC(=O)C(=CNc1cc(C)ccc1C)C(=O)OCC	gsp antag 35µM
COc1ccc(NC(=O)CSCC(=O)Nc2ccc(S(=O)(=O)N3CCCCC3)cc2)cc1	RXFP1 antag -64
COc1ccc(NC(=O)CN2C(=O)C(C)(C)c3cc(S(=O)(=O)N4CCCCC4)ccc32)cc1Cl	none (no result: gsp antag, gsp ag, TSHR antag)
COc1ccccc1N1CCN(c2ncnc3c2c(-c2ccccc2)cn3-c2cccc(C)c2)CC1	none (no result: gsp antag, gsp ag, TSHR antag)
COc1ccc(Br)cc1CC1C(=O)Nc2ccccc21 (stereo not drawn)	RXFP1 antag -69 (no result: gsp antag, gsp ag, TSHR antag)
O=C(CCS(=O)(=O)c1nc(-c2cccs2)cc(C(F)(F)F)n1)Nc1cc(Br)ccc1O	RXFP1 antag -116 (no result: gsp antag, gsp ag, TSHR antag)
COc1cc2c(cc1NC(=O)CN(C)Cc1ccc(OC)c(OC)c1)oc1ccccc12	gsp antag 40µM
O=C(Nc1ccsc1C(=O)O)c1cccc(C(F)(F)F)c1	gsp antag inconclusive
COc1ccccc1NC(=O)c1cc2ccc3cccnc3c2[nH]1	RXFP1 antag -71 (no result: gsp antag, gsp ag, TSHR antag)
O=C(CCNC(=O)N1CC(=O)Nc2ccccc21)NCc1cccc(Cl)c1	RXFP1 antag -92
CCOC(=O)C(=O)CCCCCCl	none (no result: gsp antag, gsp ag, TSHR antag, RXFP1 ag)
O=C(Cn1ncc2c([nH]c3ccccc32)c1=O)NCC1CCN(Cc2ccc(F)cc2)CC1	TSHR antag -138
COc1ccc(/C=C2\SC(=S)N(NS(=O)(=O)c3ccc(C)cc3)C2=O)c(OC)c1	gsp antag 50µM
NC(=O)C1CCN(c2nc(-c3ccc(N4CCCCC4)nc3)cs2)CC1	none (no result: gsp antag, gsp ag, RXFP1 antag, RXFP1 ag)
c1ccc2c(c1)[nH]c1c(N3CCCC3)ncnc12	gsp antag inconclusive, gsp ag inconclusive
C[C@H]1O[C@@H](O[C@H]2CC[C@@]3(C)[C@H](CC[C@@H]4[C@@H]3C[C@@H](O)[C@]3(C)[C@@H](C5=CC(=O)OC5)CC[C@]43O)C2)C[C@H](O)[C@@H]1O[C@H]1C[C@H](O)[C@H](O[C@H]2C[C@H](O)[C@H](O[C@@H]3O[C@H](CO)[C@@H](O)[C@H](O)[C@H]3O)[C@@H](C)O2)[C@@H](C)O1	none (no result: gsp antag, gsp ag, TSHR antag, RXFP1 ag)
CCCCCn1cc2c(c1-c1ccc(Cl)cc1)c(=O)n(C)c(=O)n2C	none (no result: gsp antag, gsp ag, TSHR antag)
Cc1ccc(C)c(OCCC(=O)OCC(=O)NCc2ccccc2)c1	none
NC(=O)c1nsc(C(=O)N(Cc2ccco2)C(C(=O)NCc2ccccc2)c2ccc(O)cc2)c1N (stereo not drawn)	gsp antag 11µM
Cc1cc(C)cc(NC(=O)c2cc(CN3CCCC3)on2)c1	none (no result: gsp antag, gsp ag, TSHR antag)
COc1ccccc1N1CCN(C(=O)Cn2ncc3c(=O)oc4ccccc4c32)CC1	none (no result: gsp antag, gsp ag, TSHR antag, RXFP1 antag)
COc1ccccc1N1CCN(C(=S)Nc2ccc(S(=O)(=O)N3CCOCC3)cc2)CC1	gsp antag 32µM
COc1cnn(-c2ccc(C)cc2)c(=O)c1SCc1ccccc1	gsp antag 32µM, gsp ag inconclusive
Cn1sc(NC(=O)c2cccc(Cl)c2)nc1=O	gsp antag 28µM
CC(=O)c1cc(-c2ccc(F)cc2)n(CCC(=O)NCc2ccccc2C)c1C	none (no result: gsp antag, gsp ag, TSHR antag)
N#Cc1c(N)nc2c3c(sc(=N)c2c1N)NC(=O)CC3c1ccccc1 (stereo not drawn)	RXFP1 ag 28µM
CSc1ncc(C(=O)NCc2ccc(C)cc2)c(C)n1	none (no result: gsp antag, gsp ag, TSHR antag)
C=CCN1C(=O)/C(=C/c2ccc(OC(C)=O)c(OCC)c2[N+](=O)[O-])SC1=S	gsp antag 25µM, TSHR antag -92
COc1cccc(CC(=O)Nc2ccc3nc(N4CCC(C)CC4)cc(C)c3c2)c1	none (no result: gsp antag, gsp ag, TSHR antag, RXFP1 antag)
Cc1ccccc1NC(=O)CSc1cn(CC(=O)N(C(C)C)C(C)C)c2ccccc12	none (no result: gsp antag, gsp ag, TSHR antag)
Cc1ccc(N/C(N)=N/c2nc(C)cc(N3CCCCC3)n2)c(C)c1	RXFP1 antag -83
Cc1ccc(CNC(=O)CCc2nnc3ccc(N4CCC5(CC4)OCCO5)nn23)cc1	gsp ag inconclusive, RXFP1 ag 18µM
CCN[C@@H]1C[C@H](N)[C@@H](OC2OC(CN)=CCC2N)[C@H](O)[C@H]1O[C@H]1OC[C@](C)(O)[C@H](NC)[C@H]1O (stereo partly drawn)	none (no result: gsp antag, gsp ag, TSHR antag, RXFP1 ag)
COc1ccc(N2CCN(C(=O)CC(C)S(=O)(=O)c3ccc4c(c3)NC(=O)CO4)CC2)cc1 (stereo not drawn)	gsp antag inconclusive
Cc1cccc(NC(=O)CN2C(=O)COc3ccc(S(=O)(=O)N4CCC(C)CC4)cc32)c1C	none (no result: gsp antag, gsp ag, TSHR antag)
CN(C)c1cc(NC(=O)CNC(C)(C)C)c(O)c2c1C[C@@H]1C[C@H]3[C@H](N(C)C)C(=O)C(C(N)=O)=C(O)[C@@]3(O)C(=O)C1=C2O	none (no result: gsp antag, gsp ag, TSHR antag, RXFP1 ag)
O=C(C1CCCN(S(=O)(=O)c2ccc(Br)s2)C1)N1CCN(c2ccccc2F)CC1 (stereo not drawn)	none (no result: gsp antag, gsp ag, TSHR antag)
O=[N+]([O-])c1c(Nc2ccc(O)cc2)cc(Cl)c2nonc12	gsp antag 7.9µM, TSHR antag -102, RXFP1 antag inconclusive
Cc1ccc(C)c(S(=O)(=O)NCCc2csc(-c3ccc(Cl)cc3)n2)c1	none (no result: gsp antag, gsp ag, TSHR antag)
Cc1ccccc1C(=O)N1CCN(c2ccc(NC(=O)c3ccc4c(c3)OCCO4)cc2)CC1	gsp antag 35µM, TSHR antag inconclusive, RXFP1 antag inconclusive
COc1ccccc1CNS(=O)(=O)c1cc(CN2C(=O)c3cccnc3C2=O)ccc1OC	gsp ag inconclusive, RXFP1 ag inconclusive
Cc1ccccc1N(C(=O)c1snc(C(N)=O)c1N)C(C(=O)NCC1CCCO1)c1ccc(F)cc1 (stereo not drawn)	RXFP1 antag -90

High-throughput results deposited in PubChem by National Center for Advancing Translational Sciences (NCATS).
